MCL1-BIM inh: inhibitors of MCL1 binding to BIM-BH3, primary screen, biochemical, fluorescence polarization; Induced myeloid leukemia cell differentiation protein Mcl-1 (Homo sapiens), Q07820; GST-MCL1 / FITC-Bim-BH3 fluorescence polarization; inhibition, % at 10.9 µM; actives 0.68% (n = 320,000);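 active = inhibition above the mean inhibition of all tested compounds plus 3 SD, set per campaign, cut at about 40% in these data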;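 also: 0% = DMSO wells and 100% = unlabeled Bim-BH3 peptide control; higher means more loss of mP so more displacement of Bim peptide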
EBV gp42 inh: Epstein-Barr virus gp42 inhibitors, primary screen, biochemical, uHTS, fluorescence polarization; Glycoprotein 42 (Epstein-Barr virus (strain AG876)), Q1HVG2; Fluorescence polarization binding assay, mP read-out; inhibition, % (tested at 21.74 µM); actives 0.42% (n = 220,000); AID 1085, 2008; in the data active = inhibition above about 50%
Bcl-xL primary: inhibitors of human Bcl-xL, primary screen, biochemical, fluorescence polarization, HTS; Bcl-2-like protein 1 (Homo sapiens), Q07817; GST-Bcl-xL / FITC-Bim BH3 peptide fluorescence polarization; actives 0.7% (n = 320,000); inhibition, % at 10.9 µM;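 active = inhibition above the mean of all tested compounds plus 3 SD, cutoff set per campaign, cut at about 30% in these data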;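 also: 0% = DMSO wells and 100% = unlabeled Bim-BH3 peptide competitor; inhibitors lower millipolarization by displacing the labeled peptide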
GLD-1 RNA inh: GLD-1/TGE RNA complex disruptors, primary screen, biochemical, fluorescence polarization | purified GLD-1 + fluorescein TGE RNA | inhibition, % at 5.96 µM | actives 0.44% (n = 320,000) | AID 2280, 2010;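 active = percent inhibition above a per-plate cutoff, the plate mean of test compounds plus 3 SD, cut at about 30% in these data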;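 also: 0% = DMSO wells with GLD-1 and probe and 100% = wells lacking GLD-1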
eLon inh: inhibitors of E. coli Lon protease, primary screen, biochemical, fluorescence polarization; purified E. coli Lon protease; inhibition, % at 7.94 µM; actives 0.42% (n = 360,000); AID 602123, 2011; in the data active = inhibition above about 13%, passing the limit was not always enough;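 also: 0% = enzyme with probe and DMSO and 100% = no enzyme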
MEX-5 binding: MEX-5 zinc finger RNA-binding disruptors – biochemical, C. elegans, fluorescence polarization, MLPCN library, primary screen. Zinc finger protein mex-5 (Caenorhabditis elegans), Q9XUB2. MEX-5/FITC-TCR2 RNA binding; hits give low values. activity score (negative = inhibition of binding), % at 10 µM. actives 0.38% (n = 300,000);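 active = inhibition past about -25% in most replicates, and total fluorescence under double the plate's negative control median, limit read from the data; inconclusive = replicates evenly split on the limit, or fluorescence at least double controls; inactive = too little inhibition in most replicates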;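 also: 0% = DMSO and -100% = 5 µM competing unlabeled TCR2 RNA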
Target sequence (Q9XUB2 whole entry, looked up): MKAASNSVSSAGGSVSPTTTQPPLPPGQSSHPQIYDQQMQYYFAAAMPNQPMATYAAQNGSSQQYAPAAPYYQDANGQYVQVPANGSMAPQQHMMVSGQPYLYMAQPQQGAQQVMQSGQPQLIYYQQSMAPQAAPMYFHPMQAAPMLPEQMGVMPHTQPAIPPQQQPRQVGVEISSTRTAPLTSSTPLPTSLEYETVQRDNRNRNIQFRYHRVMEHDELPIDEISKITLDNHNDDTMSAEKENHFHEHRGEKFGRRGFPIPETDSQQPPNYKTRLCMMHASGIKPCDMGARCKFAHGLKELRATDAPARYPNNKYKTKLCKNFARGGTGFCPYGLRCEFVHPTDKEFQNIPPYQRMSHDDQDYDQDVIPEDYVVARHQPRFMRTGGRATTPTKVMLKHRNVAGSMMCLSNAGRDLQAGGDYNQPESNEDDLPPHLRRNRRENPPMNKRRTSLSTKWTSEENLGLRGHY
Bcl-xL conf: Bcl-xL inhibitors blocking Bim BH3 binding, confirmation, counter-screen for MCL1 inhibitor project, biochemical, fluorescence polarization; shares compounds with MCL1-BIM inh; GST-Bcl-xL / FITC-Bim BH3 peptide FP binding; inhibition, % at 10.9 µM; actives 54% (n = 1,700);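 active = inhibition above a cutoff equal to the mean inhibition of all tested compounds plus 3 SD, cut at about 30% in these data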;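 also: 0% = DMSO wells and 100% = unlabeled Bim BH3 control peptide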
MCL1 inh confirm: inhibitors of MCL1 binding to BIM-BH3, confirmation, biochemical, fluorescence polarization, triplicate | shares compounds with MCL1-BIM inh | GST-MCL1 / FITC-Bim-BH3 fluorescence polarization | inhibition, % at 10.9 µM | actives 61% (n = 1,700);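 active = inhibition above the average of all tested compounds plus 3 SD, cut at about 40% in these data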;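 also: 0% = DMSO wells and 100% = unlabeled Bim-BH3 control peptide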
GLD-1 TGE cf: GLD-1/TGE RNA binding inhibitors, retest, confirmation, biochemical, fluorescence polarization, triplicate | shares compounds with GLD-1 RNA inh | AID 2459, 2010 | actives 10% (n = 550) | inhibition, % at 5.96 µM | GLD-1/FL-TGE RNA fluorescence polarization;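 active = average inhibition across triplicates above the hit cutoff set in the primary screen, cut at about 32% in these data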;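 also: 0% = GLD-1 with RNA probe and DMSO and 100% = wells lacking GLD-1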
E coli Lon conf: E. coli Lon protease inhibitor retest, confirmation, biochemical, fluorescence polarization; purified E. coli Lon; actives 31% (n = 1,400); inhibition, % at 7.94 µM; shares compounds with eLon inh; in the data active = inhibition above about 16%;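 also: 0% = enzyme with probe and DMSO and 100% = no enzyme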
Numbers without * were called inactive. Shown are actives, neighbours in structure and some others; about 1.5% of the full set was active somewhere.

COC(=O)c1c(C)[nH]c(C=O)c1-c1ccccc1 was read as MCL1-BIM inh 2, EBV gp42 inh 3, Bcl-xL primary 4, GLD-1 RNA inh -9 and eLon inh -10.
CN1C(=O)NC(c2ccccc2[N+](=O)[O-])C2=C1CCCC2=O (stereo not given) was read as MCL1-BIM inh active, Bcl-xL primary active, GLD-1 RNA inh active, eLon inh active, MEX-5 binding -80*, Bcl-xL conf 154*, MCL1 inh confirm 177* and E coli Lon conf active.
`CC(C)c1ccc[n+](-c2nc([O-])sc2C=O)c1` gave MCL1-BIM inh 3, EBV gp42 inh -7, Bcl-xL primary 8, GLD-1 RNA inh 3, eLon inh 7 and MEX-5 binding -4.
`N#CCCN(CCC#N)C(=O)C1c2ccccc2Oc2ccccc21` gave MCL1-BIM inh active, Bcl-xL primary active, GLD-1 RNA inh active, eLon inh active, MEX-5 binding inconclusive, Bcl-xL conf 28, MCL1 inh confirm 29 and E coli Lon conf 7.
Cc1ccc(-n2c(C)nc3c(cnn3-c3ccc(C)c(C)c3)c2=O)cc1C was read as MCL1-BIM inh 79*, EBV gp42 inh -10, Bcl-xL primary 76*, GLD-1 RNA inh 75*, eLon inh 4, MEX-5 binding -1, Bcl-xL conf 14, MCL1 inh confirm 7 and GLD-1 TGE cf 0.
For COc1ccc2[nH]cc(CCNC(=O)COc3ccc4ccc(=O)oc4c3)c2c1 the results were MCL1-BIM inh 4, Bcl-xL primary 3, GLD-1 RNA inh 6, eLon inh -2 and MEX-5 binding 3.
For COc1ccc(CC2=C(O)c3ccccc3C(=O)C2=O)cc1 the results were MCL1-BIM inh 14, Bcl-xL primary 3, GLD-1 RNA inh 0, eLon inh 6 and MEX-5 binding 0.
For CCCNC(=O)c1ccc2c(=O)c(O)c(C)[nH]c2c1 the results were MCL1-BIM inh 17, EBV gp42 inh 13, Bcl-xL primary 11, GLD-1 RNA inh -1, eLon inh 1 and MEX-5 binding -13.
`COc1ccc(C2CC(c3ccc4ccccc4c3OC(C)=O)=NN2C(=O)/C=C/c2ccccc2)cc1` (stereo not given) gave MCL1-BIM inh -3, EBV gp42 inh -5, Bcl-xL primary -1, GLD-1 RNA inh 1, eLon inh -6 and MEX-5 binding 3.
`N#Cc1ccc(Oc2cccc3cccnc23)c([N+](=O)[O-])c1` gave MCL1-BIM inh 177*, Bcl-xL primary 150*, GLD-1 RNA inh 125*, eLon inh 101*, MEX-5 binding -6, Bcl-xL conf 33*, MCL1 inh confirm 51* and E coli Lon conf 13.
COc1ccc(NC(C)=O)cc1NS(=O)(=O)c1cn(C)c(=O)n(C)c1=O was read as MCL1-BIM inh 1, Bcl-xL primary 1, GLD-1 RNA inh 4, eLon inh -3 and MEX-5 binding -4.
Screening Cc1cc2cc(C=C(C#N)C#N)c(Cl)nc2cc1C returned MCL1-BIM inh active, EBV gp42 inh -16, Bcl-xL primary 193*, GLD-1 RNA inh 163*, eLon inh 89*, MEX-5 binding -3, Bcl-xL conf 27, MCL1 inh confirm 27 and E coli Lon conf 39*.
`CC(=O)OCC1=C(C(=O)O)N2C(=O)C(NC(=O)c3ccc(COc4ccc(Cl)cc4)o3)C2SC1` (stereo not given) gave MCL1-BIM inh 24, EBV gp42 inh -3, Bcl-xL primary 7, GLD-1 RNA inh 0, eLon inh -7 and MEX-5 binding 1.
Screening COC(=O)c1cc(N2CCN(C)CC2)nc2ccccc12 returned MCL1-BIM inh 144*, EBV gp42 inh 82*, Bcl-xL primary 138*, GLD-1 RNA inh 85*, eLon inh 96*, MEX-5 binding inconclusive, Bcl-xL conf 23, MCL1 inh confirm 35 and E coli Lon conf 19*.
For COc1cc(C2Nc3cccc4cccc(c34)N2)cc(OC)c1O the results were MCL1-BIM inh 28, EBV gp42 inh 12, Bcl-xL primary 18, GLD-1 RNA inh 2 and eLon inh -6.
COc1ccc2[nH]c(C)c(CCN(Cc3cccs3)C(=S)Nc3ccccc3)c2c1 was read as MCL1-BIM inh 88*, EBV gp42 inh 9, Bcl-xL primary 79*, GLD-1 RNA inh 46*, eLon inh 68*, MEX-5 binding -2, Bcl-xL conf 38*, MCL1 inh confirm 59*, GLD-1 TGE cf 11 and E coli Lon conf 22*.
Screening COc1ccc(-c2cc3c(=O)n(CC(=O)NCc4cccnc4)ncn3n2)cc1 returned MCL1-BIM inh 0, Bcl-xL primary -2, GLD-1 RNA inh 7, eLon inh 3 and MEX-5 binding 0.
Screening O=Cc1c(N2CCN(CCO)CC2)nc2ccccn2c1=O returned MCL1-BIM inh 69*, Bcl-xL primary 60*, GLD-1 RNA inh 41*, eLon inh 41*, MEX-5 binding -8, Bcl-xL conf 54*, MCL1 inh confirm 77*, GLD-1 TGE cf 8 and E coli Lon conf -5.
For Cc1nnc(NC(=O)CSc2ncc(-c3ccccc3)[nH]2)s1 the results were MCL1-BIM inh 0, EBV gp42 inh 3, Bcl-xL primary 2, GLD-1 RNA inh 4, eLon inh -3 and MEX-5 binding -7.

Screening data: PubChem BioAssay, several laboratories
